From PubChem BioAssay (NCATS)
Results filed as inconclusive are left out. Activity calls are given as the source filed them. Calls come from the whole dose curve; as a rule, active = well fitted inhibition curve with a large enough effect; inconclusive = small, poorly fitted or top-dose-only effect; inactive = flat fitted curve, though single readings scatter.

Columns and labels:
Test in all cases: qHTS profiling for inhibitors of Plasmodium falciparum proliferation (AID 504749); note: nearly all actives have a fitted effect of over 60% in size
Settings in all cases: P. falciparum in erythrocytes, SYBR Green DNA, 72 h; series mostly up to 28.7 µM
CP215 = test system: CP215
Method in brief: (§1)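 Readout was DNA-dye fluorescence from lysed cultures, ex 485/em 535 nm. Parasitized red cells had grown 72 h with compound; data scaled between 0.29 uM artemisinin and DMSO wells and corrected using vehicle-only plates.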

CP217 = test system: CP217
Method in brief: as §1

CP237 = test system: CP237
Method in brief: as §1

CP238 = test system: CP238
Method in brief: as §1

CP247 = test system: CP247
Method in brief: as §1

CP250 = test system: CP250
Method in brief: as §1

CP252 = test system: CP252
Method in brief: as §1

CP256 = test system: CP256
Method in brief: as §1

CP260 = test system: CP260
Method in brief: as §1

CP262 = test system: CP262
Method in brief: as §1

Measured: outcome

CCOC(=O)C(CCc1ccccc1)NC(C)C(=O)N1Cc2ccccc2CC1C(=O)O (stereo not given)
inactive: all assays above

CCc1cccc2c3c([nH]c12)[C@@](CC)(CC(=O)O)OCC3
inactive: all assays above
